The values that follow come from ChEMBL document CHEMBL1961873, “Compounds: GSK PKIS; Assays: Nanosyn kinase panel” (2012).

Molecules are shown by their SMILES.

Test [1] deals with T1, Muscle, skeletal receptor tyrosine-protein kinase (Homo sapiens) (UniProt O15146).
T1 sequence (whole entry): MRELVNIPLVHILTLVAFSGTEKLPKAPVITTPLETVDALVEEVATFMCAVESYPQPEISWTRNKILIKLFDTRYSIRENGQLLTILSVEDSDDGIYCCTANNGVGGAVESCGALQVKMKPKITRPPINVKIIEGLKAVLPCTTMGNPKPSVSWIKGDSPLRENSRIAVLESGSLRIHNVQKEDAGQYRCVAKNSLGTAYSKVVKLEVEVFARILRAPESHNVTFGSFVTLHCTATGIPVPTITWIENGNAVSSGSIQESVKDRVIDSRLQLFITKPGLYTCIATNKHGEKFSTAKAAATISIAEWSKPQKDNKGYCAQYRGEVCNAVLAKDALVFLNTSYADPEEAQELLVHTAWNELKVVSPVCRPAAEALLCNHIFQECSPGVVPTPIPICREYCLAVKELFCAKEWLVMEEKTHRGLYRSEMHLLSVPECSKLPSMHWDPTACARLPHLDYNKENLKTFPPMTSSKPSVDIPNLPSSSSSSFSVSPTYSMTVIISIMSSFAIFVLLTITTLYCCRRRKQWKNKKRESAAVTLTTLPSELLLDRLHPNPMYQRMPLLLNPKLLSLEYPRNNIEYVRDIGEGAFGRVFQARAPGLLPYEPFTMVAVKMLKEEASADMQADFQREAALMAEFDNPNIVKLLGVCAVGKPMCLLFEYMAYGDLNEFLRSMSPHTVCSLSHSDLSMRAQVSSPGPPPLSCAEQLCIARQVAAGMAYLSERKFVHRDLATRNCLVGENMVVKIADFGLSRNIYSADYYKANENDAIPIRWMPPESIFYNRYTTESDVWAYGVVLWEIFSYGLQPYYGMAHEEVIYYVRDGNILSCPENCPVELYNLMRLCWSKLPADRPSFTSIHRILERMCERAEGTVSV
The settings on record: at 1 µM.

The target of test [2] is Platelet-derived growth factor receptor alpha (Homo sapiens) (UniProt P16234). The note with it: at 0.1 µM.
Sequence of Platelet-derived growth factor receptor alpha (Homo sapiens) (P16234 whole entry): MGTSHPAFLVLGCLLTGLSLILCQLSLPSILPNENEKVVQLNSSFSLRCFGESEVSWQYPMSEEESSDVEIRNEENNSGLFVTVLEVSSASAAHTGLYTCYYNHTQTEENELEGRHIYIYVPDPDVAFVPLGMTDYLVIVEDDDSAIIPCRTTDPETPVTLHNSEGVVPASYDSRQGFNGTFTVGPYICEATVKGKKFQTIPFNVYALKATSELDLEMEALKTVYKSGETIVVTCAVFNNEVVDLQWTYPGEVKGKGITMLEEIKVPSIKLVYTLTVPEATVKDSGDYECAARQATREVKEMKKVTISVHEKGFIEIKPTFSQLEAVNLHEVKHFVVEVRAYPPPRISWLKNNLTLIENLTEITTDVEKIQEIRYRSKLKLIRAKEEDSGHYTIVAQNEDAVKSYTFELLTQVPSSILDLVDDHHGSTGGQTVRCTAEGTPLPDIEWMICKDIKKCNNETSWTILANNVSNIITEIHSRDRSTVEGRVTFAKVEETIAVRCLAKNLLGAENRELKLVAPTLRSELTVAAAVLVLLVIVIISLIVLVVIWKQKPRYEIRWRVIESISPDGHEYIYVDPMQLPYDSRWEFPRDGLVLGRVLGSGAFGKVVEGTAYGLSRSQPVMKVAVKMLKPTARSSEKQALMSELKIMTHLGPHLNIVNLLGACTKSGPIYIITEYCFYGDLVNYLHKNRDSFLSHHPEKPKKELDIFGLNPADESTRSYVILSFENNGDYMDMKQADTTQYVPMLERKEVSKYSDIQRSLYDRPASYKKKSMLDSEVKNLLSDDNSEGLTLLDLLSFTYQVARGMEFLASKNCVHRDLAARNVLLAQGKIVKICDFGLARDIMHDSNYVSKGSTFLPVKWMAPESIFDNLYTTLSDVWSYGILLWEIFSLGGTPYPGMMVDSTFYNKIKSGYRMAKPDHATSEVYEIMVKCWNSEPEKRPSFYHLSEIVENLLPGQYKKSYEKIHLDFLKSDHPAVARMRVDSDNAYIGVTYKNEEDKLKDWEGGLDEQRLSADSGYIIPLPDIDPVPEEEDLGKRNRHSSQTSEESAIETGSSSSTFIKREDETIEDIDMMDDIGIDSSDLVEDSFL
The target is the same in test [3]. The settings on record: at 1 µM.
In test [4] the test system is Platelet-derived growth factor receptor alpha (Homo sapiens), P16234 [D842V]. The settings on record: at 0.1 µM.
Test [5] has the same test system. The note with it: at 1 µM.
For test [6], the system named is Platelet-derived growth factor receptor alpha (Homo sapiens), P16234 [T674I]. The settings on record: at 0.1 µM.
Sequence of Platelet-derived growth factor receptor alpha (Homo sapiens), P16234 [T674I] (P16234 whole entry T674I): as the sequence (P16234 whole entry) above, with T674I counted along it
Test [7] shares this test system. The settings on record: at 1 µM.
Test [8] concerns Platelet-derived growth factor receptor alpha (Homo sapiens), P16234 [V561D]. The settings on record: at 0.1 µM.
Sequence of Platelet-derived growth factor receptor alpha (Homo sapiens), P16234 [V561D] (P16234 whole entry V561D): as the sequence (P16234 whole entry) above, with V561D counted along it
The test system is the same in test [9]. The note with it: at 1 µM.
Test [10] addresses Platelet-derived growth factor receptor beta (Homo sapiens) (UniProt P09619). The settings on record: at 0.1 µM.
Test [11] shares this target. The settings on record: at 1 µM.
Test [12] addresses Tyrosine-protein kinase FRK (Homo sapiens) (UniProt P42685). The settings on record: at 0.1 µM.
Test [13] has the same target. The settings on record: at 1 µM.
Test [14] has as its target Protein-tyrosine kinase 2-beta (Homo sapiens) (UniProt Q14289). The settings on record: at 0.1 µM.
Test [15] has the same target. The note with it: at 1 µM.
Test [16] concerns the target Proto-oncogene tyrosine-protein kinase receptor Ret (Homo sapiens) (UniProt P07949). The settings on record: at 0.1 µM.
Test [17] shares this target. The settings on record: at 1 µM.
Test [18] relates to Proto-oncogene tyrosine-protein kinase receptor Ret (Homo sapiens), P07949 [V804L]. The note with it: at 0.1 µM.
For test [19] the test system is unchanged. The note with it: at 1 µM.
The subject of test [20] is Proto-oncogene tyrosine-protein kinase receptor Ret (Homo sapiens), P07949 [Y791F]. The note with it: at 0.1 µM.

Sequence of Platelet-derived growth factor receptor beta (Homo sapiens) (P09619 whole entry): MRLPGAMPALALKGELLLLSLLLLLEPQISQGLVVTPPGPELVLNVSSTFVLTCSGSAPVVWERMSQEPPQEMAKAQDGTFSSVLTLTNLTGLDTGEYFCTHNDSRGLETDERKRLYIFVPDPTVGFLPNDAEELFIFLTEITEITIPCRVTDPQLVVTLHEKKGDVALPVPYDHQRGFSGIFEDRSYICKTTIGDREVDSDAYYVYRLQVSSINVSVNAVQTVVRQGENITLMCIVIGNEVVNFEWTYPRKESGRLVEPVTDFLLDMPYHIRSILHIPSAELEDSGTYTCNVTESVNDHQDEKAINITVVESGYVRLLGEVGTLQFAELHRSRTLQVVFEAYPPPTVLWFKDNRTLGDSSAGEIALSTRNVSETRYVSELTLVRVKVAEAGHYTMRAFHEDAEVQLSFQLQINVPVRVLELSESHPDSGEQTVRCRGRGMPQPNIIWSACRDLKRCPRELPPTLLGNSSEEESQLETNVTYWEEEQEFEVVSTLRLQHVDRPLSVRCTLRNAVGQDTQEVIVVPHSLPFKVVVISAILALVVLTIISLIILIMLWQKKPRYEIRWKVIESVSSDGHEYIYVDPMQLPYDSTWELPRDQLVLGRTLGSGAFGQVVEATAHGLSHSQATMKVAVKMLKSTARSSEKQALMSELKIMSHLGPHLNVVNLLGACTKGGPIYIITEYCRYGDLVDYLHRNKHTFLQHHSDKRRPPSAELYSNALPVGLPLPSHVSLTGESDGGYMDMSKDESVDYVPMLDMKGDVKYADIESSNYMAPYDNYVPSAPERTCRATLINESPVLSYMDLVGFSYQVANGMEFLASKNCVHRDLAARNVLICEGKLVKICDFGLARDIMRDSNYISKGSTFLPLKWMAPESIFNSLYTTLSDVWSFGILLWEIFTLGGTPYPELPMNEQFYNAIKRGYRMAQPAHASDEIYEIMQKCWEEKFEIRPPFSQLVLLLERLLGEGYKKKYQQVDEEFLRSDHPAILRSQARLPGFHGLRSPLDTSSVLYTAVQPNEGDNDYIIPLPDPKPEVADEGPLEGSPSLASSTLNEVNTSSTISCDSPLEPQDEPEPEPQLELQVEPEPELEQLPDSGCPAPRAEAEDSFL
Sequence of Tyrosine-protein kinase FRK (Homo sapiens) (P42685 whole entry): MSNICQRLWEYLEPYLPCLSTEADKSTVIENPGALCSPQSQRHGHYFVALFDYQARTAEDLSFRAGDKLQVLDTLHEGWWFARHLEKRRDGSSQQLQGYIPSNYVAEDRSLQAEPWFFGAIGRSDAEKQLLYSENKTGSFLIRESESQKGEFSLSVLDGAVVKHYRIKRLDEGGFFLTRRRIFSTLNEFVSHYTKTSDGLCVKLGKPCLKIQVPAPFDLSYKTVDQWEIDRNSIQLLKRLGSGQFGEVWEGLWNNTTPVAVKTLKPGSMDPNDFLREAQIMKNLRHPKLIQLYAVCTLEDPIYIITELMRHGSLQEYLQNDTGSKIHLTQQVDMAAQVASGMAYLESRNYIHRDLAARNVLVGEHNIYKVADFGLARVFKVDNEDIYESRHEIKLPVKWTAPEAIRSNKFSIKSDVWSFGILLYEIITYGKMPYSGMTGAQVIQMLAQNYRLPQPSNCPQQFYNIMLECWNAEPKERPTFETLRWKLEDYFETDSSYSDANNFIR

Usually inhibition stands for the drop in the measured response relative to a control, in per cent. For the molecule `[O-][S+]1CCN(Cc2ccc(-c3ccc4ncnc(Nc5ccc(OCc6ccccc6)c(F)c5)c4c3)o2)CC1`, the inhibition in test [1] is 3.05%; in test [2], 3.33%; in test [3] it was 4.2%; in [4] it was 2.67%; in test [5] it was 1.42%; in [6], 2.19%. For the same molecule, the inhibition in [7] came out at 3.59%; in test [8], 0.45%; in test [9] it was 3.92%; in [10] it was 1.19%; in [11], 3.24%; in [12], 0.91%. Further, the inhibition in test [13] is 1.11%; in [14] it was 2.85%; in test [15], -2.53%; in test [16] it was 6.29%; in [17], 9.08%; in test [18], 8.58%. Moreover, the inhibition worked out at 5.31% in test [19] and 1.94% in test [20].

Turning to `Fc1cccc(COc2ccc(Nc3ncnc4sc(-c5cccs5)cc34)cc2Cl)c1`, the inhibition in [1] was 2.36%; in test [2] it was 2.17%; in test [3], 5.87%; in test [4] it was 1.25%; in [5], 2.11%; in test [6] it was 3.52%. In addition, the inhibition in test [7] is 9.66%; in test [8] it was 4.39%; in test [9], 4.26%; in test [10] it was 3.06%; in test [11], 4.24%; in test [12], 1.12%. Also, the inhibition in test [13] is 2.35%; in test [14], -5.04%; in [15], 3.37%; in test [16], 3.97%; in [17], 0.68%; in test [18], 0.76%. Besides, the inhibition in test [19] worked out at 2.26%; in [20] it was 1.05%.

`CC1=C(C(=O)Nc2ccc3[nH]ncc3c2)C(c2ccc(Cl)c(Cl)c2)CC(=O)N1` (stereo not given): the inhibition in [1] amounted to 4.26%; in test [2], 6.81%; in test [3] it was 8.15%; in [4], 0.72%; in test [5] it was 1.68%; in [6], 2.47%. Moreover, the inhibition in test [7] is 1.49%; in [8], 0.48%; in test [9], 2.1%; in [10] it was 1.34%; in test [11] it was 6.02%; in test [12], 1.03%. Further, the inhibition in [13] is 7.47%; in [14] it was 6.27%; in test [15], 8.74%; in test [16], 5.65%; in test [17], 22.8%; in [18], 3.81%. Besides, the inhibition in test [19] turned out to be 16.5%; in [20] it was 8.05%.

For the molecule `NS(=O)(=O)c1ccc(N/N=C2\C(=O)Nc3ccc(C(=O)NCCc4c[nH]cn4)cc32)cc1`, the inhibition in [1] was determined as 43.1%; in [2] it was 23.6%; in [3] it was 65.6%; in [4], 15.9%; in test [5], 62.5%; in [6], 6.94%. Further, the inhibition in [7] was 14.5%; in [8], 12.9%; in test [9], 54.9%; in test [10], 38.6%; in test [11], 82.7%; in test [12], 0.73%. Besides, the inhibition in test [13] was found to be 3.44%; in test [14] it was 12.8%; in [15], 24.2%; in test [16], 15.3%; in test [17], 57.8%; in [18] it was 42.6%. The values for the inhibition in test [19] and in test [20] were 83.5% and 22.8%, respectively.

Consider `NS(=O)(=O)c1cccc(-c2ccc3c(NC(=O)C4CC4)n[nH]c3c2)c1`, for which the inhibition in test [1] is 4.13%; in test [2], 3.24%; in test [3], 9.75%; in [4], 1.86%; in [5] it was 7.06%; in test [6], -0.86%. Also, the inhibition was 1.24% in test [7]; 3.88% in test [8]; 6.54% in test [9]; 0.91% in test [10]; 5.08% in [11]; 0.47% in [12]. Moreover, the inhibition in test [13] was 1.64%; in [14], -7.23%; in test [15], 5.72%; in test [16] it was 2.41%; in [17], 1.62%; in test [18] it was -0.14%. Further, the inhibition in test [19] was -1.66%; in test [20] it was -2.8%.

On to `c1cnn2ncc(-c3ccnc(Nc4ccc5c(c4)OCCO5)n3)c2c1`, for which the inhibition in test [1] was found to be 26.9%; in test [2] it was 16.1%; in test [3], 51.5%; in test [4], 6.44%; in test [5] it was 40.6%; in [6] it was 16.9%. Besides, the inhibition stood at 74.7% in [7]; 23.3% in [8]; 61.7% in test [9]; 18.4% in test [10]; 67.3% in test [11]; 1.69% in test [12]. The inhibition stood at 3.19% in [13]; 32.6% in test [14]; 84.6% in test [15]; 5.62% in test [16]; 21.9% in test [17]; 5.79% in test [18]. Also, the inhibition turned out to be 22% in test [19] and 4.73% in test [20].

For `CCCN1CCC(Oc2cc(Nc3nc(Nc4cccc(F)c4C(N)=O)c4cc[nH]c4n3)c(OC)cc2Cl)CC1`, the inhibition is 8.65% in [1]; 3.93% in test [2]; 11.6% in test [3]; 0.78% in test [4]; -0.29% in test [5]; 2.51% in [6]. The inhibition is 1.04% in test [7]; 1.89% in test [8]; 4.25% in [9]; 4.35% in test [10]; 8.63% in test [11]; -0.17% in [12]. Further, the inhibition in test [13] was determined as 0.23%; in test [14] it was 38.2%; in test [15] it was 92.4%; in test [16] it was 7.67%; in [17], 12.8%; in test [18], 3.55%. The inhibition is 15.5% in test [19] and 4.36% in [20].
